Experimental data: PubChem BioAssay (NCI)
About 83,000 compounds went through this panel and 20% of them were active in at least one assay; those are over-represented in the sample as a whole.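 Results are percent growth after 48 hours of single-concentration exposure. 100 means growth as in untreated cells, lower positive values show inhibition; negative values down to -100 show cell death.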 Active and inactive are the calls of the source. The calls were made as follows: active = growth percent below 10; inactive = the rest.

What was measured:
Test in all cases: NCI-60 one-dose screen, 48 h (100 = growth as untreated, 0 = no growth, -100 = all killed)
Conditions in all cases: 10 µM unless noted
NCI-H23 lung = system: NCI-H23 lung
NCI-H226 lung = system: NCI-H226 lung
NCI-H322M lung = system: NCI-H322M lung
NCI-H460 lung = system: NCI-H460 lung
HOP-92 NSCLC = system: HOP-92 NSCLC
A549/ATCC NSCLC = system: A549/ATCC NSCLC
786-0 renal = system: 786-0 renal
COLO 205 colon = system: COLO 205 colon
DU-145 prostate = system: DU-145 prostate
K-562 leukemia = system: K-562 leukemia
MALME-3M melanoma = system: MALME-3M melanoma
MDA-MB-231 breast = system: MDA-MB-231 breast
SF-268 CNS = system: SF-268 CNS
SF-295 CNS = system: SF-295 CNS
SF-539 CNS = system: SF-539 CNS
UACC-257 melanoma = system: UACC-257 melanoma
M14 melanoma = system: M14 melanoma
NCI-H522 lung = system: NCI-H522 lung
RXF 393 renal = system: RXF 393 renal

Measured: growth

Fc1ccc2nc3c(cc2c1)CSc1nnc(-c2ccc[nH]c2=S)n1N3
inactive: NCI-H23 lung 92.7% | NCI-H226 lung 93.3% | NCI-H322M lung 106% | NCI-H460 lung 105% | HOP-92 NSCLC 78.1% | A549/ATCC NSCLC 108% | 786-0 renal 89.7% | COLO 205 colon 115% | DU-145 prostate 114% | K-562 leukemia 106% | MALME-3M melanoma 112% | MDA-MB-231 breast 94.4% | SF-268 CNS 98.7% | SF-295 CNS 105% | SF-539 CNS 95.7% | UACC-257 melanoma 105% | M14 melanoma 99%

COc1ccc(/C=C/C(=O)c2ccc(Nc3ncnc4ccccc34)cc2)cc1OC
inactive: NCI-H23 lung 73.3% | NCI-H226 lung 104% | NCI-H322M lung 92.4% | NCI-H460 lung 83.8% | HOP-92 NSCLC 74% | NCI-H522 lung 92.7% | A549/ATCC NSCLC 68.3% | 786-0 renal 79.2% | COLO 205 colon 109% | DU-145 prostate 83.1% | MALME-3M melanoma 101% | MDA-MB-231 breast 72.1% | SF-268 CNS 68.1% | SF-295 CNS 79.6% | SF-539 CNS 98.1% | UACC-257 melanoma 98.6% | M14 melanoma 64.7%

CN1C2CCC1CN(c1cnc(C(=O)Nc3cc(F)cc4cccnc34)cn1)C2
inactive: NCI-H23 lung 46.8% | NCI-H226 lung 88.9% | NCI-H322M lung 74.6% | NCI-H460 lung 83.4% | HOP-92 NSCLC 81.2% | NCI-H522 lung 24.4% | A549/ATCC NSCLC 87.5% | 786-0 renal 51.8% | COLO 205 colon 10.4% | DU-145 prostate 74.6% | K-562 leukemia 15.7% | MALME-3M melanoma 41% | MDA-MB-231 breast 31.4% | SF-268 CNS 85.6% | SF-295 CNS 97.6% | SF-539 CNS 70.4% | UACC-257 melanoma 42.7% | M14 melanoma 54.3%

COc1ccc(-c2nc(N/N=C/c3c[nH]c4ccccc34)nc(N3CCOCC3)c2C#N)cc1
inactive: NCI-H23 lung 111% | NCI-H226 lung 105% | NCI-H322M lung 94.1% | NCI-H460 lung 82.8% | HOP-92 NSCLC 69.1% | NCI-H522 lung 99.7% | A549/ATCC NSCLC 92.4% | 786-0 renal 45.9% | COLO 205 colon 78.5% | DU-145 prostate 79.7% | K-562 leukemia 38% | MALME-3M melanoma 80.3% | MDA-MB-231 breast 72.4% | SF-268 CNS 95.5% | SF-295 CNS 68.2% | SF-539 CNS 67.6% | UACC-257 melanoma 21.4% | M14 melanoma 88.5%

O=C1Nc2c(ccc(Cl)c2Cl)/C1=C/c1ccccn1
inactive: NCI-H23 lung 81.5% | NCI-H226 lung 93.5% | NCI-H322M lung 93.4% | NCI-H460 lung 97.6% | HOP-92 NSCLC 66.2% | A549/ATCC NSCLC 13% | 786-0 renal 12.5% | COLO 205 colon 108% | DU-145 prostate 104% | MALME-3M melanoma 85.5% | MDA-MB-231 breast 84.7% | SF-268 CNS 84.8% | SF-295 CNS 107% | SF-539 CNS 92.8% | M14 melanoma 69.9%
active: UACC-257 melanoma -20.9%

Cc1ccccc1C(c1ccccc1)c1ccccc1C
inactive: NCI-H23 lung 94.4% | NCI-H226 lung 22.1% | NCI-H322M lung 90.9% | NCI-H460 lung 101% | HOP-92 NSCLC 79.7% | NCI-H522 lung 77.1% | A549/ATCC NSCLC 73.6% | 786-0 renal 98.8% | COLO 205 colon 105% | DU-145 prostate 117% | K-562 leukemia 105% | MALME-3M melanoma 109% | MDA-MB-231 breast 104% | SF-268 CNS 99.7% | SF-295 CNS 97.7% | SF-539 CNS 106% | UACC-257 melanoma 71.3% | M14 melanoma 80.3%

COc1cc(NCC(O)CN(CC(C)C)CC(C)C)c2nc(C)ccc2c1 (stereo not drawn)
inactive: NCI-H23 lung 85.6% | NCI-H226 lung 88.5% | NCI-H322M lung 107% | NCI-H460 lung 96.5% | HOP-92 NSCLC 98.6% | NCI-H522 lung 68.2% | A549/ATCC NSCLC 67.3% | 786-0 renal 90.7% | COLO 205 colon 66.3% | DU-145 prostate 97.9% | K-562 leukemia 78.4% | MALME-3M melanoma 119% | MDA-MB-231 breast 55.9% | SF-268 CNS 78.9% | SF-295 CNS 100% | SF-539 CNS 108% | UACC-257 melanoma 54.1% | M14 melanoma 88.6%

COc1ccc2c(c1)OC1=C(C(=O)OC1)C2c1cc(OC)c(OC)c(OC)c1 (stereo not drawn)
active: NCI-H460 lung 5.28% | NCI-H522 lung -32.5% | COLO 205 colon 1.87% | DU-145 prostate 6.88% | SF-295 CNS 8.32% | SF-539 CNS 0.966%
inactive: NCI-H23 lung 31.8% | NCI-H226 lung 26.8% | NCI-H322M lung 52.6% | HOP-92 NSCLC 74.8% | A549/ATCC NSCLC 20.7% | 786-0 renal 36.8% | K-562 leukemia 14.1% | MALME-3M melanoma 61.1% | MDA-MB-231 breast 42.7% | SF-268 CNS 32% | UACC-257 melanoma 39.6% | M14 melanoma 10.2%

O=C(Nc1nc2ccc(S(=O)(=O)Nc3ccc(C4(C(F)(F)F)CC4)cc3)cc2[nH]1)c1cnccn1
active: NCI-H460 lung 8.38% | SF-539 CNS 5.95%
inactive: NCI-H23 lung 43.6% | NCI-H226 lung 54.1% | NCI-H322M lung 46.6% | HOP-92 NSCLC 39.3% | A549/ATCC NSCLC 35.1% | 786-0 renal 33.9% | COLO 205 colon 35.1% | DU-145 prostate 30.4% | K-562 leukemia 21.4% | MALME-3M melanoma 37.3% | MDA-MB-231 breast 59.2% | RXF 393 renal 28.6% | SF-268 CNS 34.3% | SF-295 CNS 33.4% | UACC-257 melanoma 48.5% | M14 melanoma 34.7%
